This note sets out measurements from PubChem BioAssay (NCATS).

The nature of assay [1]: qHTS of pediatric cancer cell lines to identify multiple opportunities for drug repurposing: Primary screen for BT-12 cells (AID 1347101). Also: nearly all actives have a fitted effect of over 25% in size. Also: potency is read from the fitted curve at half-maximal effect. A digest of the protocol: (§1)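 Cells (500-1,000/well) rested 5 h, then received compounds for 48 h; metabolically active cells were measured by CellTiter-Glo luminescence. Final concentrations spanned up to 46 µM (MIPE, 11-point) or 0.59 nM-46 µM (NPC, 8-point) in primary screens, 11-point in follow-ups.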

Assay [2] is described as follows: qHTS of pediatric cancer cell lines to identify multiple opportunities for drug repurposing: Primary screen for Rh18 cells (AID 1347102). Also: nearly all actives have a fitted effect of over 65% in size. A digest of the protocol: as §1
For orientation: qHTS replaces the single test concentration by a dilution series.

The nature of assay [3]: qHTS of pediatric cancer cell lines to identify multiple opportunities for drug repurposing: Primary screen for RD cells (AID 1347104). Also: nearly all actives have a fitted effect of over 55% in size. Also: potency is read from the fitted curve at half-maximal effect. A digest of the protocol:
(§2)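 Readout: CellTiter-Glo luminescence, 48 h treatment. Controls DMSO (neutral) and bortezomib 2.3 µM final (positive). Potency and efficacy taken from primary-screen concentration-response curves.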

A short description of assay [4]: qHTS of pediatric cancer cell lines to identify multiple opportunities for drug repurposing: Primary screen for control Hh wild type fibroblast cells (AID 1347106).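 Also: a drop in luminescence marks cytotoxicity and a rise apparent proliferation; nearly all actives have a fitted effect of over 55% in size.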 A digest of the protocol: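 Viability after 48 h compound treatment at 37C, 500-1,000 cells/well, read as ATP luminescence with CellTiter-Glo. Primary screens used 11-point (MIPE, 0.78 nM-46 µM) or 8-point (NPC, 0.59 nM-46 µM) final concentrations; follow-up screens used 11-point dilutions.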

The nature of assay [5]: qHTS of pediatric cancer cell lines to identify multiple opportunities for drug repurposing: Primary screen for Rh30 cells (AID 1347107). Also: nearly all actives have a fitted effect of over 75% in size. A digest of the protocol:
as §1

The nature of assay [6]: qHTS of pediatric cancer cell lines to identify multiple opportunities for drug repurposing: Primary screen for OHS-50 cells (AID 1347103). Also: nearly all actives have a fitted effect of over 40% in size. Also: potency is read from the fitted curve at half-maximal effect. A digest of the protocol:
as §1

Assay [7] is described as follows: qHTS of pediatric cancer cell lines to identify multiple opportunities for drug repurposing: Primary screen for MG 63 (6-TG R) cells (AID 1347105). Also: nearly all actives have a fitted effect of over 50% in size. Also: potency is read from the fitted curve at half-maximal effect. A digest of the protocol:
as §2

Assay [8] can be described thus: qHTS of pediatric cancer cell lines to identify multiple opportunities for drug repurposing: Primary screen for Rh41 cells (AID 1347108). Also: nearly all actives have a fitted effect of over 70% in size. Also: potency is read from the fitted curve at half-maximal effect.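 As to activity change, negative = cytotoxic: luminescence drop marks cytotoxic hits.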 A digest of the protocol: as §2
A short description of assay [9]: qHTS of pediatric cancer cell lines to identify multiple opportunities for drug repurposing: Confirmatory screen for NB1643 cells (AID 1347109). Also: nearly all actives have a fitted effect of over 45% in size. A digest of the protocol:
as §1

Assay [10] can be described thus: qHTS of pediatric cancer cell lines to identify multiple opportunities for drug repurposing: Confirmatory screen for A673 cells (AID 1347110).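 Also: cells exposed to compound for 48 h before the viability read; nearly all actives have a fitted effect of over 65% in size.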 A digest of the protocol:
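A673 cells seeded at 500-1,000 cells/well, rested 5 h, then dosed; primary MIPE 11-point (0.78 nM to 46 µM), NPC (0.59 nM to 46 µM); confirmatory 11-point. CellTiter-Glo luminescence after 48 h.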

A short description of assay [11]: qHTS of pediatric cancer cell lines to identify multiple opportunities for drug repurposing: Confirmatory screen for SK-N-MC cells (AID 1347111).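 Also: cells exposed to compound for 48 h before the readout; nearly all actives have a fitted effect of over 70% in size.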 Also: potency is read from the fitted curve at half-maximal effect. A digest of the protocol: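 Seed 500-1,000 cells/well; rest 5 h at 37 degrees C. Pin-transfer compounds, 11-point titration. Incubate 48 h. Add CellTiter-Glo, 15 min RT, read luminescence.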
A short description of assay [12]: qHTS of pediatric cancer cell lines to identify multiple opportunities for drug repurposing: Confirmatory screen for BT-12 cells (AID 1347112). Also: nearly all actives have a fitted effect of over 55% in size. A digest of the protocol:
as §1

The nature of assay [13]: qHTS of pediatric cancer cell lines to identify multiple opportunities for drug repurposing: Confirmatory screen for LAN-5 cells (AID 1347113). Also: nearly all actives have a fitted effect of over 65% in size. A digest of the protocol:
as §1

Assay [14] can be described thus: qHTS of pediatric cancer cell lines to identify multiple opportunities for drug repurposing: Confirmatory screen for DAOY cells (AID 1347114). Also: nearly all actives have a fitted effect of over 65% in size. A digest of the protocol:
(§3)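 Viability measured as metabolically active cells via CellTiter-Glo luminescence following 48 hours of compound exposure, 11-point dilutions in confirmatory testing. 500-1,000 cells/well plated 5 hours before dosing; controls were DMSO and 2.3 µM bortezomib.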

Assay [15] is described as follows: qHTS of pediatric cancer cell lines to identify multiple opportunities for drug repurposing: Confirmatory screen for SJ-GBM2 cells (AID 1347116). Also: nearly all actives have a fitted effect of over 60% in size. A digest of the protocol:
as §3

The nature of assay [16]: qHTS of pediatric cancer cell lines to identify multiple opportunities for drug repurposing: Confirmatory screen for BT-37 cells (AID 1347117). Also: nearly all actives have a fitted effect of over 55% in size. Also: potency is read from the fitted curve at half-maximal effect. The conditions noted are these: BT-37 pediatric cancer cells, viability; activity change, negative = cytotoxic: at 45.9 µM (top of the series). A digest of the protocol:
as §1

Assay [17] in a line: qHTS of pediatric cancer cell lines to identify multiple opportunities for drug repurposing: Confirmatory screen for MG 63 (6-TG R) cells (AID 1347119). Also: nearly all actives have a fitted effect of over 55% in size. Also: potency is read from the fitted curve at half-maximal effect. A digest of the protocol: as §1
Assay [18] in a line: qHTS of pediatric cancer cell lines to identify multiple opportunities for drug repurposing: Confirmatory screen for TC32 cells (AID 1347118). Also: potency is read from the fitted curve at half-maximal effect. A digest of the protocol: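 Luminescent CellTiter-Glo read-out of metabolically active TC32 cells after 48 h compound exposure. Primary: MIPE 11-point, 0.78 nM–46 µM; NPC 8-point, 0.59 nM–46 µM. Confirmatory: 11-point dilutions.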
Assay [19] in a line: qHTS of pediatric cancer cell lines to identify multiple opportunities for drug repurposing: Confirmatory screen for control Hh wild type fibroblast cells (AID 1347121). Also: nearly all actives have a fitted effect of over 70% in size. A digest of the protocol:
as §1

Results filed as inconclusive are left out. Unmarked numbers belong to inactive results. Calls of active or inactive are those of the source. Calls follow the shape of the dose curve; as a rule, active = well fitted curve in the direction sought with a large enough effect; inconclusive = small, poorly fitted or top-dose-only effect, or another doubt; inactive = no such curve, though single readings can be large; an effect the other way counts as inactive or inconclusive.

With `C[C@H](NC(=O)Cc1cc(F)cc(F)c1)C(=O)N[C@H](C(=O)OC(C)(C)C)c1ccccc1`, the Potency result in assay [1], in assay [2], in assay [3], in assay [4] and in assay [5] was “inactive” in each case.

`COc1ccc(S(=O)(=O)Nc2cc(-c3c(O)ccc4ccccc34)c(O)c3ccccc23)cc1`: the Potency in assay [1] was 30.6 µM (active); in assay [6], 10.9 µM (active); in [3] it was 29.6 µM (active); in assay [7], 18.7 µM (active); in assay [8] it was 18.7 µM (active). For the same compound, the Potency result in assay [4] is “inactive”.

As for `C[C@@H]1[C@H](C)CC[C@]2(C(=O)O)CC[C@]3(C)C(=CC[C@@H]4[C@@]5(C)C[C@@H](O)[C@H](O)[C@@](C)(CO)[C@H]5CC[C@]43C)[C@@H]12`, the Potency entry in assay [1], in [2], in [3], in assay [7], in assay [4] and in assay [5] was “inactive” in each case. Moreover, the Potency entry in assay [8] was “inactive”.

As for `CCn1c(=O)c2c(nc(C=Cc3ccc(OC)c(OC)c3)n2C)n(CC)c1=O`, the Potency entry in assay [1], in assay [2] and in assay [5] was “inactive” throughout.

`CC(=CC(=O)Nc1ccccc1C(=O)O)c1ccc2ccccc2c1`: the Potency result in assay [1], in assay [2], in assay [7] and in assay [5] was “inactive” in each case.

As for `COc1cc(OC)c(NC(=O)Nc2cc(C)on2)cc1Cl`, the Potency result in assay [1], in [2], in assay [3], in [7], in assay [4] and in assay [5] was “inactive” in each case.

Regarding `CCOc1cc2c(c(F)c1OCC)C(=N)N(CC(=O)c1cc(N3CCOCC3)c(OC)c(C(C)(C)C)c1)C2`, the Potency is 27.3 µM (active) in assay [1]; 21.7 µM (active) in assay [6]; 16.6 µM (active) in assay [3]; 14.8 µM (active) in [7]; 23.5 µM (active) in assay [8]. Also, the Potency result in assay [4] was “inactive”.

As for `CC[C@H]1OC(=O)[C@H](C)[C@@H](O[C@H]2C[C@@](C)(OC)[C@@H](O)[C@H](C)O2)[C@H](C)[C@@H](O[C@@H]2O[C@@H](C)C[C@H](N(C)C)[C@@H]2O)[C@](C)(O)C[C@@H](C)C(=O)[C@H](C)[C@@H](O)[C@]1(C)O`, the Potency result in [1], in [2], in assay [3], in [7], in [4] and in assay [5] was “inactive” in each case. The Potency entry in assay [8] is “inactive”.

In the case of `CC(=O)OC[C@@H]1O[C@@H](n2ccc(=O)[nH]c2=O)[C@H](OC(C)=O)[C@H]1OC(C)=O`, the Potency entry in assay [1], in assay [6], in assay [3], in assay [7] and in assay [4] was “inactive” throughout.

`Cc1cc(-c2nnc3n2CCCCC3)c(C)n1-c1ccccc1`: the Potency result in [1], in assay [2], in assay [3], in assay [4] and in assay [8] was “inactive” throughout.

Regarding `COC(=O)[C@@H]1[C@H]2C[C@@H]3c4[nH]c5ccccc5c4CCN3C[C@@H]2CC[C@@H]1O`, the Potency result in [1], in assay [2], in assay [3], in assay [7], in assay [4] and in assay [5] was “inactive” in each case. The Potency entry in assay [8], in [9], in assay [10], in [11], in assay [12] and in assay [13] was “inactive” each time. Besides, the Potency entry in assay [14], in [15], in assay [16] and in assay [17] was “inactive” in each case.

As to `CC(C(C)N1CC(=O)NC(=O)C1)N1CC(=O)NC(=O)C1` (centres undefined), the Potency result in assay [1], in [2], in assay [3], in assay [4], in assay [5] and in [8] was “inactive” each time. Also, the Potency entry in [10], in [12], in assay [13], in assay [14] and in assay [19] was “inactive” in each case. Further, the Potency in assay [11] was 2.93 µM (active); in assay [16], 9.27 µM (active); in assay [18] it was 4.14 µM (active); in [17], 5.22 µM (active).

As to `C=C[C@@H]1CN2CCC1C[C@H]2[C@H](O)c1ccnc2ccc(OC)cc12` (some centres undefined), the Potency result in assay [1], in [2], in assay [3], in [7], in assay [4] and in [5] was “inactive” throughout. The Potency result in assay [8] is “inactive”.

With `CN[C@H](CC(C)C)C(=O)N[C@H]1C(=O)N[C@@H](CC(N)=O)C(=O)N[C@@H]2C(=O)N[C@H]3C(=O)N[C@H](C(=O)N[C@H](C(=O)O)c4cc(O)cc(O)c4-c4cc3ccc4O)[C@H](O)c3ccc(c(Cl)c3)Oc3cc2cc(c3O[C@@H]2O[C@H](CO)[C@@H](O)[C@H](O)[C@@H]2O[C@H]2C[C@](C)(N)[C@H](O)[C@H](C)O2)Oc2ccc(cc2Cl)[C@H]1O`, the Potency entry in assay [1], in assay [6], in [3], in [7], in [4] and in [5] was “inactive” each time. Moreover, the Potency entry in [8] is “inactive”.

Take `O=c1c(O)c(-c2ccc(O)c(O)c2)oc2cc(O)ccc12`: the Potency was 27.3 µM (active) in assay [1] and 21.7 µM (active) in assay [6].

As to `C[N+](C)([O-])CCNc1ccc(NCC[N+](C)(C)[O-])c2c1C(=O)c1c(O)ccc(O)c1C2=O`, the Potency entry in assay [1], in assay [6], in assay [7], in [4], in assay [12] and in assay [17] was “inactive” each time. Further, in [19], the Potency entry is “inactive”.

Regarding `CC1(C)O[C@@H]2C[C@H]3[C@@H]4CCC5=CC(=O)C=C[C@]5(C)[C@@H]4[C@@H](O)C[C@]3(C)[C@]2(C(=O)CO)O1`, the Potency result in [1], in [6], in assay [7], in [4], in assay [5] and in assay [8] was “inactive” each time. Besides, the Potency entry in assay [9], in assay [10], in assay [11], in [12], in [13] and in [14] was “inactive” each time. Also, the Potency result in assay [15], in assay [16], in assay [18], in assay [17] and in [19] was “inactive” throughout.

In the case of `Oc1ccc([C@@H]2Oc3ccc(O)cc3[C@@H]3CCC[C@@H]32)cc1`, the Potency is 24.3 µM (active) in assay [1], 24.3 µM (active) in assay [6], 16.6 µM (active) in assay [3] and 18.7 µM (active) in assay [8].
